Experiment [1] is described as follows: A CellTox Green Cytotoxicity Assay to monitor cytotoxicity in HepG2 cells - 8 hour (AID 1224890). Also: nearly all actives have a fitted effect of over 45% in size. Also: potency is read from the fitted curve at half-maximal effect. In short, it runs like this: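 HepG2 cells, 600/well, preincubated 5 h with CellTox Green dye, then exposed to Tox21 compounds in DMSO at 37 C for up to 40 h. Dead-cell DNA fluorescence read at the indicated time point.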
The nature of experiment [2]: qHTS assay to identify small molecule antagonists of the estrogen receptor alpha (ER-alpha) signaling pathway using the BG1 cell line in the presence of 0.1 nM 17-beta-estradiol - cell viability counter screen (AID 1259241). Also: nearly all actives have a fitted effect of over 40% in size. Summed up:
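Live-cell protease activity (CellTiter-Fluor fluorescence, 30 min) was read in the same wells after VM7Luc4E2 cells had been exposed to compounds with 0.1 nM 17beta-estradiol for 22 hr at 37C.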
(In general: In qHTS, concentration-response curves come from the screen itself.)

Experiment [3] can be described thus: qHTS assay to identify small molecule antagonists of the androgen receptor (AR) signaling pathway using the MDA cell line in the presence of 0.5 nM R1881 - cell viability counter screen (AID 1259242). Also: nearly all actives have a fitted effect of over 45% in size. Summed up:
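MDA-kb2 cells (MMTV-luciferase, AR/GR responsive) were treated with compounds plus 0.5 nM R1881 (final) for 16 hr at 37C, 0% CO2. Viability was then read in the same wells as live-cell protease fluorescence (CellTiter-Fluor, 30 min).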

A short description of experiment [4]: qHTS assay to identify small molecule HDAC inhibitors - cell viability counter screen (AID 1259365). Also: series mostly up to about 92 µM; nearly all actives have a fitted effect of over 50% in size. In short, it runs like this: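 HCT-116 (wild type), 1,500 cells/well, overnight 37C/5% CO2; compound in DMSO 2hr; CellTiter-Glo 30min RT; luminescence read.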
A short description of experiment [5]: qHTS assay to identify small molecule antagonists of the sonic hedgehog signaling (Shh) pathway - cell viability counter screen (AID 1259367). Also: nearly all actives have a fitted effect of over 55% in size. Also: potency is read from the fitted curve at half-maximal effect. In short, it runs like this:
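NIH/3T3-derived Gli1-Luc reporter cells (2,000 per well) rested 4 hr at 37 C, then received DMSO compounds plus conditioned medium. After 23 hr of treatment, CellTiter-Fluor was added for 1 hr at 37C and fluorescence read.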

Experiment [6] can be described thus: qHTS assay to identify small molecule phospholipidosis (PLD) inducers (AID 1259344; active = well fitted curve in the direction sought with a large enough effect; an effect the other way counts as inactive or inconclusive). Summed up: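 HepG2 cells on collagen I, attached 4 h at 37 C, were co-treated with compound and LipidTOX Red dye for 24 h at 37 C, then fixed with paraformaldehyde plus Hoechst 33342 and imaged by high-content microscopy for phospholipid accumulation.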
Experiment [7] in a line: qHTS assay to identify small molecule agonists of the sonic hedgehog signaling (Shh) pathway - cell viability counter screen (AID 1259366). Also: nearly all actives have a fitted effect of over 50% in size. Also: potency is read from the fitted curve at half-maximal effect. Summed up:
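CellTiter-Fluor fluorescence read-out, 1 hr at 37C, added after 23hr compound exposure. Cells: 3T3 Gli1-Luc, an NIH/3T3 clone with stably integrated Gli1-Luc reporter, plated 4hr before compound.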

Experiment [8] is described as follows: qHTS assay to identify small molecule HDAC inhibitors (AID 1259364). Also: nearly all actives have a fitted effect of over 45% in size. Also: potency is read from the fitted curve at half-maximal effect. In short, it runs like this:
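Wild-type HCT-116 cells, plated overnight at 37 C, exposed to compounds 2 hr at 37 C; luminogenic HDAC-Glo substrate then added 30 min at room temperature. Luminescence reports relative endogenous class I/II HDAC activity.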

Several values for one entry are separate records, joined by “and”; a condition that tells them apart may be missing. Equal entries are not always repeated. Results filed as inconclusive are left out. Some structures have more than one record in an assay (separate samples or runs), and their calls can disagree. Activity calls are given as the source filed them. Unless noted, calls follow the shape of the dose curve; as a rule, active = well fitted curve in the direction sought with a large enough effect in the repeat runs; inconclusive = weak or mixed curves; inactive = no such curve, though single readings can be large; an effect the other way counts as inactive or inconclusive.

Consider six molecules from PubChem BioAssay (Tox21).

For `Nc1ccc(-c2ccc(N)c(N)c2)cc1N`, the Potency result in experiment [1], in experiment [2], in experiment [3] and in experiment [5] was “inactive” throughout. In addition, in experiment [4], the call was inactive.

As to `O=Cc1ccco1`, the Potency entry in experiment [1], in experiment [2], in experiment [3], in experiment [7] and in experiment [5] was “inactive” throughout. Moreover, the result in experiment [6] and in experiment [4] was inactive.

For `CCCCCc1cc(O)cc(O)c1`, the Potency entry in experiment [1] was “inactive and 38.9 µM (active)”; in experiment [7] it was “inactive and 30.6 µM (active)”; in experiment [5], 30.6 µM (active). The Potency result in experiment [2], in experiment [3] and in experiment [8] was “inactive” each time. In addition, in experiment [4], the molecule was called inactive.

Turning to `c1ccc(NNc2ccccc2)cc1`, the Potency entry in experiment [1], in experiment [2], in experiment [3], in experiment [7] and in experiment [5] was “inactive” throughout. For the same molecule, the Potency in experiment [8] is 15.4 µM (active). Also, in experiment [4], the molecule was classed as inactive.

On to `Oc1cc(Cl)ccc1Cl`, for which the Potency result in experiment [1], in experiment [2], in experiment [3], in experiment [8], in experiment [7] and in experiment [5] was “inactive” each time. Further, the outcome in experiment [4] was inactive.

On to `CCOP(=S)(OCC)O/N=C(\C#N)c1ccccc1`, for which the Potency entry in experiment [1], in experiment [2], in experiment [3], in experiment [7] and in experiment [5] was “inactive” in each case. Further, the molecule was classed as inactive in experiment [6] and in experiment [4].
